# A selection: hits, their analogues and other compounds. The true share with any hit is near 19%.
# SARS PLP yeast: SARS-CoV PLP inhibition in yeast; S. cerevisiae expressing SARS-CoV PLpro, growth rescue; Potency, µM (doses to about 32.9 µM), without a hit: at the highest dose activity, positive = growth rescue, actives largely listed as activators; hit rate 0.19% among 330,000; AID 485353; calls by dose curve; also: potency is read from the fitted curve at half-maximal effect; 0% is about no effect; nearly all actives have a fitted effect of over 55% in size
# CHX counter: counter-screen for Shiga toxin inhibitors: cycloheximide protein synthesis inhibition; cell reporter, cycloheximide protein synthesis inhibition counterscreen; max response, %; hit rate 12% among 300,000; in the data active = max response mostly above about 13%, no sharp cut-off; inactive = mostly below about 14%; also: read at 38.3 µM for the half of the compounds with a filed dose; 0% is about no effect
# Pf growth 48h: inhibits P. falciparum growth in the first generation, 48 h; Potency, µM (highest dose often 28.7 µM), inactives show top-dose activity change, negative = inhibition, hits mostly inhibitors; P. falciparum luciferase growth in erythrocytes, 48 h; AID 504832; hit rate 5.9% among 310,000; also: potency is read from the fitted curve at half-maximal effect; % is scaled to controls: 0 for no effect and ±100 for the full control effect
#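 Here the parasites carry a stable luciferase gene and grow inside erythrocytes in Albumax-based RPMI medium with compound for one erythrocytic cycle. Activity is scored as loss of luminescent signal.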
# Pf growth 96h: inhibits malaria parasite growth, 96 h | P. falciparum luciferase reporter growth, 96 h | Potency, µM (series often up to 28.7 µM), without a hit: at the top dose activity change, negative = inhibition, most hits filed as inhibitors | hit rate 6.9% among 320,000; also: potency is read from the fitted curve at half-maximal effect; % is scaled to controls: 0 for no effect and ±100 for the full control effect
#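 Readout is luminescence from an integrated firefly luciferase in P. falciparum. Red cells, 2% hematocrit and 0.05% parasitemia final, were cultured with compound through two parasite generations (96 hours) at 37 C, 5% CO2.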
# Shiga inhibitor: blocks Shiga toxin action in Vero cells. Vero cells, Shiga toxin protein synthesis inhibition reporter. inhibition, % at 38.7 µM. hit rate 9.2% among 290,000; in the data active = inhibition mostly above about 28%, no sharp cut-off; inactive = mostly below about 43%; also: 0% is about no effect
# AMA1 RON2 block: inhibitors of Plasmodium falciparum AMA1-RON2 interaction. hit rate 0.2% among 360,000. AlphaScreen AMA1-biotinylated RON2 peptide binding. Potency, µM (series often up to 58.2 µM), for the others: top-dose activity change, negative = inhibition, usual class: inhibitors;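 also: potency is read from the fitted curve at half-maximal effect; 0% = vehicle wells and -100% = peptide control; nearly all actives have a fitted effect of over 45% in size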
#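 AMA1 (3D7) with his tag at 25 nM final met compounds first, then biotinylated RON2 peptide at 25 nM; detection used donor plus acceptor beads, 10 µg/mL apiece, read by AlphaScreen after 30 min at room temperature.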
# Active calls of the source: *; i = inactive; u = inconclusive; x = no result shown. Unless noted, calls follow the shape of the dose curve; as a rule, active = well fitted curve in the direction sought with a large enough effect; inconclusive = small, poorly fitted or top-dose-only effect, or another doubt; inactive = no such curve, though single readings can be large; an effect the other way counts as inactive or inconclusive.
SMILES,SARS PLP yeast,CHX counter,Pf growth 48h,Pf growth 96h,Shiga inhibitor,AMA1 RON2 block
O=C(Cc1cccs1)N1CCN(c2ccc([N+](=O)[O-])cc2)CC1,2%,23,-2%,68%,4,-19%
CC(=O)n1cc([C@@H]2C=C(C(=O)N3CCN(Cc4ccc5c(c4)OCO5)CC3)O[C@H](OCCCCO)C2)c2ccccc21,1%,-3,u,12µM*,-16,-9%
O=C(O)C(=O)/C(=C\c1ccc([N+](=O)[O-])cc1)c1ccc2ccccc2n1,-1%,27*,305%,i,49*,4%
COc1ccccc1CNC(=O)Cn1cccc1,x,-2,-7%,23%,-1,3%
CCOC(=O)N1CCN(C(=O)CSCc2ccccc2C)CC1,8%,37*,13%,5%,60*,10%
CCCCCC(=O)Nc1ccc(-c2csc(C)n2)cc1,-20%,46*,62%,0%,77*,7%
CC(C)C[C@H]1COc2cccc(N3CCC[C@H]3CO)c2S(=O)(=O)N1,x,x,x,x,x,0%
Cc1ccc(CNC(=O)CSc2ccc(-c3ccccn3)nn2)cc1,u,11,8%,2%,25,u
CCOc1cc(/C=C/C(=O)O)ccc1OCc1ccccc1,2%,16,2%,15%,12,-7%
CCCCOC(=O)Nc1ccc(N2CCCCC2)cc1,4%,43*,x,127%,94,u
O=C(CSc1cccc[n+]1[O-])Nc1ccc2c(c1)OCCO2,-3%,16*,30%,32%,25,-7%
COc1ccc(NC(=O)Nc2c[nH]c(=O)[nH]c2=O)cc1,12%,5,x,2.6µM*,-2,2%
Cc1nc(SCc2ccc(Cl)cc2)ncc1C(=O)O,-4%,14,12%,u,60*,27%
COc1ccc(CNC(=O)COC(=O)CCn2c(C)csc2=O)cc1OC,0%,x,u,8%,x,-13%
Nc1nnc(CSCc2ccccc2Cl)s1,1%,8,-1%,8%,8,7%
CCc1c(C)sc2nc3c(C(=O)N4CCOCC4)cc(C(=O)c4cc(F)ccc4O)cn3c(=O)c12,3%,5,u,2.1µM*,12,-12%
Cc1oc(/C=N/NC(=O)CN(c2ccccc2Br)S(C)(=O)=O)cc1Br,-1%,3,-5%,72%,-3,51%
COc1ccccc1NS(=O)(=O)c1cccc(C(=O)N/N=C(\C)c2ccc(-n3ccnc3)cc2)c1,11%,-3,x,13µM*,-25,51%
COc1ccc(CCNC(=O)COC(=O)c2ccc(C)s2)cc1,-5%,x,-21%,-12%,x,-13%
O=C(NCc1ccncc1)/C(=N/O)c1ccccc1,3%,-2,30%,10µM*,17,15%
O=C(CCc1ccc(Oc2cc([N+](=O)[O-])cc([N+](=O)[O-])c2)cc1)N1CCCCCC1,-95%,5,7.4µM*,u,23,u
COc1ccccc1C(=O)NC(=O)CSc1nncn1C(C)C,-4%,x,-4%,28%,x,12%
CCOC(=O)C(CC)c1cc2n(c(=O)c1C#N)CCC21OCCO1 (stereo not drawn),x,x,x,x,x,0%
CC(=O)Nc1ccc(-c2ccnc3c2CC(C(=O)NCC2CCOCC2)O3)cc1 (stereo not drawn),x,x,x,x,x,19%
CC(C)CC(=O)Nc1ccc(C(=O)COC(=O)C2CCC2)cc1,3%,14,2%,-10%,34,15%

# Screening data from PubChem.
